Measurements: PubChem BioAssay (NCATS)
Records with an inconclusive call do not appear. Values without a mark were called inactive. Active and inactive are the calls of the source. Calls follow the shape of the dose curve; as a rule, active = well fitted inhibition curve with a large enough effect; inconclusive = small, poorly fitted or top-dose-only effect; inactive = flat fitted curve, though single readings scatter. Positions of bridges follow the written chain, without caps; N, C: chain ends. Non-standard residues stand in square brackets, D forms with d. Residues, ends and D or L forms follow the SMILES beside them. ξ: configuration not given here. *: point of attachment. Octanoyl(6-Me) = CCC(C)CCCCC(=O)*; X1 = CCC(C)C(N)C1=NC(C(=O)*)CS1; ξThr(3R) = C[C@@H](O)C(N)C(=O)O; dOrn = NCCC[C@@H](N)C(=O)O; dDab = NCC[C@@H](N)C(=O)O; Dab = NCC[C@H](N)C(=O)O

Experiment: BET inhibitor-based combinations targeting novel dependencies in MECOM-rearranged (r) AML: AML-191 cell line (AID 2202236; also: nearly all actives have a fitted effect of over 35% in size;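 as to viability (% of control): plate controls were vehicle wells for no effect and wells without cells for full effect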)
Conditions: AML-191 viability, CellTiter-Glo luminescence, 48 h; series mostly up to 46 µM; viability (% of control): at the top concentration
Description: Ecotropic viral insertion site 1 (EVI1) is located on chromosome 3q26.2 as part of the MECOM (MDS and EVI1 complex) locus. Under normal hematopoiesis, EVI1 is a regulator of hematopoietic stem cell maintenance and self-renewal and EVI1 levels decrease as the cells differentiate. In approximately 5-10% of de novo acute myeloid leukemia (AML) EVI1 is aberrantly expressed, including Chromosomal inv(3)(q21;q26.2) or t(3;3)(q21;q26.2) alterations (MECOM-r) that account for about 50% of AML with EVI1 overexpression 31. AMLs with high levels of EVI1 have a poor prognosis and an overall survival time averaging between 10-14 months. EVI1 overexpression confers resistance in leukemia cells, highlighting the need to develop new targeted therapies for EVI1 overexpressing AMLs.
Here, we performed an unbiased chemical drug screening by evaluating the single agent activity of a collection of 2,480 oncology-focused, approved and investigational drugs (NCATS Mechanism Interrogation Plates, MIPE v5.0) against a panel of seven AML cell lines. These included four MECOM-r cell-lines (AML-191, AML-194, UCSD-AML1 and HNT-34) and three non-MECOM-r AMLs (MV4-11, OCI-AML3 and SET-2). Exploiting the mechanistic redundancy built in the library, we identified target-level sensitivities in MECOM-r AML cells and relative activity as compared to other AML subtypes.
A collection of 2480 mechanistically annotated dugs (MIPE v5.0) was used to screen four 3q26.2 rearranged AML cell lines and three non-3q26.2 rearranged AML cell lines. This library purposely exploits redundancy by including multiple inhibitors of key onco-targets, while simultaneously encompassing mechanistic diversity, targeting more than 800 distinct mechanisms of action. Briefly, cells were seeded in 5 uL of growth media using a Multidrop Combi dispenser into 1536 well white polystyrene tissue culture treated plates (Corning) at a density of 500cells/well. For each cell-line, for each of the 2480 drugs in MIPE v5.0 library, an 11-point dose curve was generated via a 1536 pin-tool. Plates were incubated for 48 hr at standard incubator conditions, covered by a stainless steel gasketed lid to prevent evaporation. Cell viability was determined by luminescence based, Cell Titer Glo assay (Promega). In detail, 3 uL of Cell Titer Glo were added to each well and plates were incubated at room temperature for 15 min with a stainless-steel lid in place. Luminescence readings were taken using a Viewlux (PerkinElmer) with a 2 s exposure time per plate. Compound dose-response curves were normalized to DMSO and empty well controls on each plate. Quantitative drug activity data from dose-response curves was determined utilizing area Under the Curve (AUC) and Z-transformed AUC (Z-AUC, a mean-centering transformation applied to each individual cell-line screened).
Potency is read from the fitted curve at half-maximal effect.

Compound | viability (% of control) | Potency
CCOC(=O)c1ncn2c1CN(C)C(=O)c1cc(F)ccc1-2 | 103% | –
Cn1c(=O)c(Oc2ccc(F)cc2F)cc2cnc(NC3CCOCC3)nc21 | 109% | –
COc1nc(-c2ccc3c(c2)OCO3)n(-c2ccc(NC(=O)CSc3ccccc3)cc2)n1 | 104% | –
COc1ccc(-c2coc3cc(O)cc(O)c3c2=O)cc1 | 73.5% | –
O=S(=O)(O)CCS | 109% | –
COc1ccc(-c2cc3nccn3c(Nc3ncccc3C(N)=O)n2)cc1OC | – | 8.33 µM (active)
CC(=O)OC1C(C)OC(Oc2c(-c3ccc(O)cc3)oc3cc(O)cc(O)c3c2=O)C(O)C1OC(C)=O (stereo not given) | 77.3% | –
CC1(C)CCC(C)(C)c2cc(NC(=O)c3ccc(C(=O)O)cc3)ccc21 | – | 0.0021 µM (active)
Cc1cc2nc3c(=O)[nH]c(=O)nc-3n(CC(O)C(O)C(O)CO)c2cc1C (stereo not given) | 93.5% | –
CN1c2ccccc2C(=O)N2CCc3c([nH]c4ccccc34)C21 (stereo not given) | – | 1.32 µM (active)
CCOC(=O)[C@H](CCc1ccccc1)N[C@@H](C)C(=O)N1CCC[C@H]1C(=O)O | 99.6% | –
NCCc1cnc[nH]1 | 90.2% | –
NCCc1ccc(O)c(O)c1 | 102% | –
COc1ccc(CC2=NN3C([C@@H](CCc4ccccc4)[C@@H](C)O)=NC(C)C3C(=O)N2)cc1OC (stereo not given in full) | – | 16.6 µM (active)
COc1cc(OC)c(C(=O)CCCN2CCCC2)c(OC)c1 | 102% | –
CCC(C)CCCCC(=O)N[C@@H](CCN)C(=O)NC(C(=O)N[C@H](CCN)C(=O)N[C@@H]1CCNC(=O)C([C@@H](C)O)NC(=O)[C@@H](CCN)NC(=O)[C@@H](CCN)NC(=O)[C@@H](CC(C)C)NC(=O)[C@H](Cc2ccccc2)NC(=O)[C@H](CCN)NC1=O)[C@@H](C)O (stereo partly drawn) ({Octanoyl(6-Me)}-[Dab][ξThr(3R)][dDab][dDab][Dab]F[dL][dDab][dDab][ξThr(3R)]; lactam 4-C) | 103% | –
CC(C[N+](C)(C)C)OC(N)=O (stereo not given) | 108% | –
Cc1cc(O)c2c(c1)C(=O)c1cc(O)cc(O)c1C2=O | – | 16.6 µM (active)
COC(=O)N(C)c1c(N)nc(-c2nn(Cc3ccccc3F)c3ncccc23)nc1N | 103% | –
O=C1N(c2ccccc2)c2ccccc2C1(Cc1ccncc1)Cc1ccncc1 | 93.5% | –

Compound | viability (% of control) | Potency
CC(=O)O[C@H]1C[C@@H]2CC[C@@H]3[C@H](CC[C@@]4(C)[C@H]3C[C@H]([N+]3(C)CCCCC3)[C@@H]4OC(C)=O)[C@@]2(C)C[C@@H]1N1CCCCC1 | 99.8% | –
N[C@@]1(C(=O)O)CS(=O)(=O)[C@H]2[C@H](C(=O)O)[C@H]21 | 99.5% | –
CCC(C)C(N)C1=NC(C(=O)N[C@@H](CC(C)C)C(=O)N[C@H](CCC(=O)O)C(=O)N[C@H](C(=O)N[C@H]2CCCCNC(=O)[C@H](CC(N)=O)NC(=O)[C@@H](CC(=O)O)NC(=O)[C@H](Cc3cnc[nH]3)NC(=O)[C@@H](Cc3ccccc3)NC(=O)[C@H]([C@@H](C)CC)NC(=O)[C@@H](CCCN)NC2=O)[C@@H](C)CC)CS1 (stereo not given in full) (X1-L[dE]IK[dOrn]I[dF]H[dD]N; lactam 4-C) | 102% [at 15.6 µM] | –
CCNC(=O)C#Cc1ccc2c(C(=Nc3ccc(CN(C)C)cc3)c3ccccc3)c(O)[nH]c2c1 | – | 0.204 µM (active)
CC(C)Nc1cc(C(F)(F)F)cc2nc(NC(=O)c3cccnc3)nn12 | 80.1% | –
C1=C/COCc2cc(ccc2OCCN2CCCC2)Nc2nccc(n2)-c2cccc(c2)COC/1 | – | 1.86 µM (active)
C=C1C[C@@]2(O)O[C@@]3(C[C@H]2C(C)C)[C@@H](C)CC[C@@H]13 | 103% | –
C[C@@H]1O[C@@H](O[C@@H]2\C=C/C=C\C=C/C=C\C[C@H](C)OC(=O)/C=C\[C@H]3O[C@@H]3C[C@H](O)C[C@]3(O)C[C@@H](O)[C@@H](C(=O)O)[C@H](C2)O3)[C@H](O)[C@H](N)[C@@H]1O | 98.1% | –
Nc1ncnc2c1C(=O)N(c1ccc(C3CCC(CC(=O)O)CC3)cc1)CCO2 (stereo not given) | 102% | –
NS(=O)(=O)c1cc2c(cc1Cl)NCNS2(=O)=O | 92.5% | –
COc1ccc(CCN(C)CCCOc2ccc(S(=O)(=O)c3[nH]c4ccccc4c3C(C)C)cc2)cc1OC | – | 18.6 µM (active)
CC(COc1ccccc1)N(CCCl)Cc1ccccc1 (stereo not given) | 94.3% | –
CNC(=O)c1cc(COc2nnc(Nc3ccc(Cl)cc3)c3ccoc23)ccn1 | 84.7% | –
O=C(CCl)Nc1cccc(NC2=NS(=O)(=O)c3ccccc32)c1 | – | 8.33 µM (active)
NC(=O)c1cccc(-c2cccc(OC(=O)NC3CCCCC3)c2)c1 | 97.9% | –
O=c1c(O)c(-c2ccc(O)c(O)c2)oc2cc(O)cc(O)c12 | 104% | –
O=c1c(O)c(-c2ccc(O)cc2O)oc2cc(O)cc(O)c12 | 112% | –
Cc1cnc(Nc2ccc(F)cc2Cl)nc1-c1c[nH]c(C(=O)N[C@H](CO)c2cccc(Cl)c2)c1 | – | 16.6 µM (active)
CN(CCOc1ccc(NS(C)(=O)=O)cc1)CCc1ccc(NS(C)(=O)=O)cc1 | 106% | –
CCCCCCCCCCCCc1ccc(S(=O)(=O)Nc2nncs2)cc1 | 85.9% | –
